The record followed here is ChEMBL document CHEMBL1157539, “Thousands of chemical starting points for antimalarial lead identification” (Nature, 2010).

Common to all, as to type: functional
In experiment [1] the test system is Plasmodium falciparum. As to the kind of experiment: GSK_TCMDC: Inhibition of Plasmodium falciparum 3D7 in whole red blood cells, using parasite LDH activity as an index of growth. Test compounds present at 2uM.
For experiment [2], the system named is Plasmodium falciparum. As to the kind of experiment: GSK_TCMDC: Inhibition of Plasmodium falciparum Dd2 in whole red blood cells, using parasite LDH activity as an index of growth. Test compounds present at 2uM.
The test system of another experiment is HepG2. As to the kind of experiment: GSK_TCMDC: Percent inhibition of human HepG2 cell line. Test compounds present at 10uM.

The term Inhibition denotes the change of the read-out against control, counted positive when it falls. In the case of `Cc1cccc2nc(-c3cccc(-c4ccc(NC(=O)COC(C)C)cc4)c3)[nH]c12`, the Inhibition amounted to 82% in the experiment with Plasmodium falciparum [1], 11% with Plasmodium falciparum [2] and 0% in the experiment with HepG2.

For `COC(=O)CNC(c1ccccc1)c1cc(Br)ccc1NC(=O)c1ccccc1Br` (stereo not given), the figures for the Inhibition in the experiment with Plasmodium falciparum [1], in the experiment with Plasmodium falciparum [2] and in the experiment on HepG2 were 99%, 77% and 10%, respectively.

Take `O=C(c1ccco1)N1CCN(c2ccc([N+](=O)[O-])c(NC3CC3)c2)CC1`: the results for the Inhibition with Plasmodium falciparum [1], in the experiment with Plasmodium falciparum [2] and with HepG2 were 100%, 99% and 0%, respectively.

For the compound `Cc1cc(F)ccc1-c1nc(NCCCNCCc2ccccc2)nc2c1ccc(=O)n2-c1c(F)cccc1F.O=C(O)C(F)(F)F`, the Inhibition in the experiment on Plasmodium falciparum [1] is 100%; with Plasmodium falciparum [2], 100%; in the experiment with HepG2 it was 36%.

Take `Cc1cccc(C(=O)Nc2ccnc(N3CCC(N(C)Cc4ccccc4)CC3)c2)c1.O=C(O)C(F)(F)F`: the Inhibition is 93% with Plasmodium falciparum [1], 2% in the experiment on Plasmodium falciparum [2] and 12% in the experiment on HepG2.

Turning to `COc1ccccc1N1CCN(CCCCN(C(=O)Nc2cccc(Cl)c2)C(=O)Nc2cccc(Cl)c2)CC1.Cl`, the figures for the Inhibition in the experiment with Plasmodium falciparum [1], with Plasmodium falciparum [2] and with HepG2 were 100%, 65% and 4%, respectively.

For the compound `O=C(O)C(F)(F)F.c1ccc(CNCc2cccc(-c3cccc(-c4nc5ccccc5[nH]4)c3)c2)cc1`, the values for the Inhibition in the experiment with Plasmodium falciparum [1], in the experiment on Plasmodium falciparum [2] and in the experiment on HepG2 were 100%, 38% and 12%, respectively.

For `C[C@@H](CC1CCCCC1)OC(=O)N(C)[C@@H]1CCN(C#N)C1`, the Inhibition in the experiment on Plasmodium falciparum [1] is on record as 95%; with Plasmodium falciparum [2], 96%; with HepG2 it was 5%.

With `Cc1ccc(C(=O)NC2C(=O)NC2c2ccccc2)c(C)c1` (stereo not given), the figures for the Inhibition in the experiment with Plasmodium falciparum [1], with Plasmodium falciparum [2] and with HepG2 were 90%, 0% and 7%, respectively.

In the case of `O=C(Nc1ccc(-c2csc3nccn23)cc1)c1ccc(Cl)cc1`, the Inhibition was found to be 100% in the experiment with Plasmodium falciparum [1], 50% in the experiment with Plasmodium falciparum [2] and 54% in the experiment with HepG2.

As for `COc1cccc(CN2CCC3(CC2)CN(C(=O)Nc2ccc(Cl)c(Cl)c2)C3)c1`, the Inhibition in the experiment on Plasmodium falciparum [1] is listed as 97%; in the experiment on Plasmodium falciparum [2], 2%; in the experiment with HepG2 it was 29%.

As for `O=C(Nc1ccc(C(F)(F)F)cc1)c1cccc(S(=O)(=O)NC2CCN(CC3CCCCC3)C2)c1.O=C(O)C(F)(F)F` (stereo not given), the results for the Inhibition in the experiment on Plasmodium falciparum [1], with Plasmodium falciparum [2] and with HepG2 were 98%, 10% and 32%, respectively.

For `CN1CCCN(Cc2ccc(-c3cccc(NC(=O)c4cccc(F)c4)c3)cc2)CC1.O=C(O)C(F)(F)F`, the Inhibition in the experiment with Plasmodium falciparum [1] came out at 91%; in the experiment on Plasmodium falciparum [2] it was 12%; in the experiment with HepG2, 28%.

For the compound `COc1c(CNCCCCCCNCc2cc(Cl)c3ccccc3c2OC)cc(Cl)c2ccccc12.CS(=O)(=O)O`, the Inhibition is 96% in the experiment with Plasmodium falciparum [1], 45% in the experiment on Plasmodium falciparum [2] and 100% in the experiment on HepG2.

With `CCOC(=O)c1ccc(NC(=O)N(Cc2ccc(-c3cccc(CN4CCNCC4)c3)cc2)C2CCN(Cc3ccccc3)CC2)cc1.O=C(O)C(F)(F)F`, the Inhibition with Plasmodium falciparum [1] was 100%; in the experiment on Plasmodium falciparum [2], 55%; with HepG2 it was 19%.

As to `Cc1cc(F)ccc1Nc1nc(N(C)c2ccccc2)c2cccc(OCCO)c2n1`, the Inhibition with Plasmodium falciparum [1] is recorded as 95%; with Plasmodium falciparum [2] it was 94%; with HepG2, 34%.

On to `CCCC(C)c1ccc(N2C(N)=NC(N)=NC2(C)C)cc1.Cl` (stereo not given), for which the values for the Inhibition in the experiment on Plasmodium falciparum [1], in the experiment on Plasmodium falciparum [2] and in the experiment on HepG2 were 90%, 7% and 51%, respectively.

For `CCNc1cc(C(=O)N[C@@H](Cc2ccccc2)[C@H](O)CN[C@@H]2CCc3ccccc32)cc(N2CCCCS2(=O)=O)c1`, the Inhibition is given as 98% with Plasmodium falciparum [1], 97% in the experiment with Plasmodium falciparum [2] and 0% in the experiment with HepG2.

For `CC(C)COc1ccc(Cl)cc1Cc1nc(-c2nc3ccc(CN4CCN(C)CC4)cc3[nH]2)co1.Cl`, the Inhibition was 100% in the experiment with Plasmodium falciparum [1], 57% in the experiment with Plasmodium falciparum [2] and 5% in the experiment with HepG2.

For the compound `COc1ccc(NC(=O)[C@H](Cc2ccccc2)Nc2cc(C)nc(NCC3CCCCC3)n2)cc1.O=C(O)C(F)(F)F`, the Inhibition is on record as 100% in the experiment with Plasmodium falciparum [1], 83% in the experiment on Plasmodium falciparum [2] and 9% in the experiment on HepG2.

Regarding `Nc1nccc(-c2ccc3c(/C=C/c4ccccc4)cnc(N)c3c2)n1`, the Inhibition stood at 100% in the experiment on Plasmodium falciparum [1], 100% with Plasmodium falciparum [2] and 32% in the experiment on HepG2.

Take `CC(=O)Nc1ccc(CN2CCCN(c3cc(NC(=O)c4cccc(C)c4)ccn3)CC2)cc1.O=C(O)C(F)(F)F`: the Inhibition in the experiment on Plasmodium falciparum [1] stood at 92%; in the experiment with Plasmodium falciparum [2] it was 10%; in the experiment on HepG2, 0%.

Regarding `O=C(c1ccco1)N1CCN(c2nc(-c3ccc(Cl)cc3)nc3ccccc23)CC1`, the Inhibition in the experiment with Plasmodium falciparum [1] was found to be 96%; in the experiment on Plasmodium falciparum [2], 91%; in the experiment on HepG2, 13%.

For `O=C(Nc1ccccc1)N(Cc1ccccc1-c1cccc(CNC2CCCC2)c1)C1CCN(Cc2ccccc2)CC1.O=C(O)C(F)(F)F`, the Inhibition in the experiment with Plasmodium falciparum [1] is given as 100%; with Plasmodium falciparum [2], 84%; in the experiment with HepG2, 36%.

For the compound `CN(C)CCCOc1cccc(NC(=O)Nc2ccc(Cl)c(Cl)c2)c1.O=C(O)C(F)(F)F`, the Inhibition with Plasmodium falciparum [1] is 90%; in the experiment with Plasmodium falciparum [2], 8%; in the experiment on HepG2, 6%.

Take `CN1CCCN(c2ccnc3cc4c(cc23)N(C(=O)c2ccc(Cl)c(Cl)c2)CC4)CC1.Cl`: the Inhibition is listed as 100% in the experiment with Plasmodium falciparum [1], 73% in the experiment with Plasmodium falciparum [2] and 20% in the experiment on HepG2.

On to `C=CCOC(=O)N1CCC(CNCc2ccc(-c3ccc(-c4nc5cc(C(F)(F)F)ccc5[nH]4)cc3)cc2)C1.O=C(O)C(F)(F)F` (stereo not given), for which the Inhibition stood at 100% in the experiment with Plasmodium falciparum [1], 98% in the experiment with Plasmodium falciparum [2] and 44% with HepG2.

For `Cc1c(Cn2ncc(N3CC(C)NC(C)C3)c(Cl)c2=O)cccc1NC(=O)Nc1ccc(-c2ccccc2)cc1.O=C(O)C(F)(F)F` (stereo not given), the Inhibition in the experiment with Plasmodium falciparum [1] came out at 97%; in the experiment on Plasmodium falciparum [2], 35%; in the experiment on HepG2 it was 97%.

Take `Fc1cccc(Cl)c1-c1nc(NCCC(c2ccccc2)c2ccccc2)no1`: the Inhibition in the experiment on Plasmodium falciparum [1] came out at 99%; in the experiment on Plasmodium falciparum [2], 87%; with HepG2 it was 4%.

Take `Cl.c1ccc(-c2cc(NCCCCNc3cc(-c4ccccc4)nc4ccccc34)c3ccccc3n2)cc1`: the figures for the Inhibition in the experiment with Plasmodium falciparum [1], in the experiment on Plasmodium falciparum [2] and in the experiment on HepG2 were 100%, 97% and 70%, respectively.
